# From PubChem BioAssay (NCI)
# Compounds without any hit were thinned out: in the full panel of roughly 83,000, 20% have a hit.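 Compound tested at a single concentration for 48 hours in 96-well plates; a percent growth value below 10 was scored as active.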 Calls of active or inactive are those of the source.
# System: SK-MEL-2 melanoma
# Assay: NCI-60 one-dose screen, 48 h (100 = growth as untreated, 0 = no growth, -100 = all killed)
# Details: 10 µM unless noted
row,SMILES,growth
1,Nc1ccc(F)c(Cl)c1F,108% (inactive)
2,COc1ccc(Br)c2c1C(=O)CC2,96% (inactive)
3,Oc1cccnc1CN1CCCC1,108% (inactive)
4,CC(C)(CC(=O)O)CC(=O)O,107% (inactive)
5,CN=S(=O)(OCCCCCOS(=O)(=NC)c1ccc(C)cc1)c1ccc(C)cc1 (stereo unspecified),94% (inactive)
6,NC(CO)(CO)c1ccccc1,107% (inactive)
7,CC1CC2C3CCC4=CC(=O)CCC4(C)C3CCC2(C)C1(O)C(=O)CO (stereo unspecified),99.2% (inactive)
8,CC(c1ccccc1)N1C(=O)CSC1=S (stereo unspecified),1.02% (active)
9,CN1CCN(C(=S)S)CC1,114% (inactive)
10,Nc1ncnc(Nc2ccccc2)n1,103% (inactive)
11,O=c1cc(C(F)(F)F)[nH]c(=S)[nH]1,111% (inactive)
12,CCOC(=O)c1c(C)[nH]c(C)c1C=O,102% (inactive)
13,CCOP(=O)(NC(c1ccccc1)c1ccccc1)OCC,109% (inactive)
14,CC(C)(C)[Si](C)(C)OCC1OC(n2cnc3c(N)ncnc32)CC1OS(C)(=O)=O (stereo unspecified),105% (inactive)
15,Nc1nc(Cl)cc(Cl)n1,96% (inactive)
16,C=C(C)COc1ccc(C(C)(C)C)cc1,101% (inactive)
17,Nc1ccc2c(c1)Cc1cc(N)c(N)cc1-2,88.8% (inactive)
18,Clc1ccc(C(SCc2ccccc2)SCc2ccccc2)cc1,103% (inactive)
19,O=[N+]([O-])c1ccc(-c2nc(N(CCO)CCO)c3ccccc3n2)o1,-62.7% (active)

row,SMILES,growth
1,CCNC(=O)OCCc1c2ccccc2nc2ccccc12,111% (inactive)
2,C=C(OC(C)=O)c1ccccc1,96.9% (inactive)
3,O=C(OCc1ccccc1)n1nnc2ccccc21,108% (inactive)
4,Cc1ccc2nc(N)nnc2c1,107% (inactive)
5,CC(=O)NC(CCC(=O)c1ccccc1)C(=O)O (stereo unspecified),104% (inactive)
6,CCOC(=O)/C(C#N)=C\c1c[nH]c2ccccc12,105% (inactive)
7,CCN(C(=O)Nc1ccccc1Cl)c1ccccc1,114% (inactive)
8,Nc1cc2ccccc2c(O)c1O,85.3% (inactive)
9,NC(CSSCC(N)C(=O)O)C(=O)O (stereo unspecified),-8.58% (active)
10,COc1cc(C(=O)N2CCN(c3ccccc3)CC2)c2ccccc2n1,3.61% (active)
11,Cc1ccc(C)c(CCO)c1,134% (inactive)
12,S=c1nc2[nH]c3ccccc3c2n[nH]1,5.51% (active)
13,NCCCN1CCCC1=O,117% (inactive)
14,Cc1c(Cl)cccc1N=C=S,99.5% (inactive)
15,O=[n+]1ccn([O-])c2ccccc21,120% (inactive)
16,Nc1ncnc2c1ncn2C1OC(CO)C2OC21 (stereo unspecified),95.2% (inactive)
17,CCOc1ccc2c(c1)c(C)cc(C)[n+]2CC,97.9% (inactive)
18,Cc1ccc(S(N)(=O)=O)cc1Cl,103% (inactive)
19,O=C1C=Cc2ccccc2/C1=C/c1[nH]c(=O)[nH]c1O,22.9% (inactive)

# System: EKVX NSCLC
# Assay: as above
# Details: 10 µM unless noted
row,SMILES,growth
1,Nc1ccc(F)c(Cl)c1F,107% (inactive)
2,COc1ccc(Br)c2c1C(=O)CC2,106% (inactive)
3,Oc1cccnc1CN1CCCC1,106% (inactive)
4,CC(C)(CC(=O)O)CC(=O)O,97.4% (inactive)
5,CN=S(=O)(OCCCCCOS(=O)(=NC)c1ccc(C)cc1)c1ccc(C)cc1 (stereo unspecified),95.4% (inactive)
6,NC(CO)(CO)c1ccccc1,113% (inactive)
7,CC1CC2C3CCC4=CC(=O)CCC4(C)C3CCC2(C)C1(O)C(=O)CO (stereo unspecified),99.4% (inactive)
8,CC(c1ccccc1)N1C(=O)CSC1=S (stereo unspecified),52.1% (inactive)
9,CN1CCN(C(=S)S)CC1,106% (inactive)
10,Nc1ncnc(Nc2ccccc2)n1,122% (inactive)
11,O=c1cc(C(F)(F)F)[nH]c(=S)[nH]1,95% (inactive)
12,CCOC(=O)c1c(C)[nH]c(C)c1C=O,102% (inactive)
13,CCOP(=O)(NC(c1ccccc1)c1ccccc1)OCC,109% (inactive)
14,CC(C)(C)[Si](C)(C)OCC1OC(n2cnc3c(N)ncnc32)CC1OS(C)(=O)=O (stereo unspecified),105% (inactive)
15,Nc1nc(Cl)cc(Cl)n1,103% (inactive)
16,C=C(C)COc1ccc(C(C)(C)C)cc1,98.9% (inactive)
17,Nc1ccc2c(c1)Cc1cc(N)c(N)cc1-2,88.6% (inactive)
18,Clc1ccc(C(SCc2ccccc2)SCc2ccccc2)cc1,89.9% (inactive)
19,O=[N+]([O-])c1ccc(-c2nc(N(CCO)CCO)c3ccccc3n2)o1,-32.4% (active)

row,SMILES,growth
1,CCNC(=O)OCCc1c2ccccc2nc2ccccc12,115% (inactive)
2,C=C(OC(C)=O)c1ccccc1,111% (inactive)
3,O=C(OCc1ccccc1)n1nnc2ccccc21,98.2% (inactive)
4,Cc1ccc2nc(N)nnc2c1,113% (inactive)
5,CC(=O)NC(CCC(=O)c1ccccc1)C(=O)O (stereo unspecified),99.2% (inactive)
6,CCOC(=O)/C(C#N)=C\c1c[nH]c2ccccc12,75.7% (inactive)
7,CCN(C(=O)Nc1ccccc1Cl)c1ccccc1,111% (inactive)
8,Nc1cc2ccccc2c(O)c1O,83.4% (inactive)
9,NC(CSSCC(N)C(=O)O)C(=O)O (stereo unspecified),21.9% (inactive)
10,COc1cc(C(=O)N2CCN(c3ccccc3)CC2)c2ccccc2n1,51.6% (inactive)
11,Cc1ccc(C)c(CCO)c1,112% (inactive)
12,S=c1nc2[nH]c3ccccc3c2n[nH]1,66.4% (inactive)
13,NCCCN1CCCC1=O,122% (inactive)
14,Cc1c(Cl)cccc1N=C=S,89.1% (inactive)
15,O=[n+]1ccn([O-])c2ccccc21,104% (inactive)
16,Nc1ncnc2c1ncn2C1OC(CO)C2OC21 (stereo unspecified),105% (inactive)
17,CCOc1ccc2c(c1)c(C)cc(C)[n+]2CC,35.9% (inactive)
18,Cc1ccc(S(N)(=O)=O)cc1Cl,125% (inactive)
19,O=C1C=Cc2ccccc2/C1=C/c1[nH]c(=O)[nH]c1O,69.6% (inactive)
